# Bioassay records (PubChem BioAssay)
# RORg inh: ROR gamma (mouse) transcription inhibition | P51450 | Drosophila S2 Gal4-RORgamma UAS-luciferase reporter, 20 h | Potency, µM (titrated, usually from 53.6 µM), inactives show at the highest dose activity change, negative = inhibition, most hits filed as inhibitors | 310,000 compounds, 5.4% hits; also: nearly all actives have a fitted effect of over 60% in size
# Target sequence (P51450 whole entry, looked up, the tested form may be a part): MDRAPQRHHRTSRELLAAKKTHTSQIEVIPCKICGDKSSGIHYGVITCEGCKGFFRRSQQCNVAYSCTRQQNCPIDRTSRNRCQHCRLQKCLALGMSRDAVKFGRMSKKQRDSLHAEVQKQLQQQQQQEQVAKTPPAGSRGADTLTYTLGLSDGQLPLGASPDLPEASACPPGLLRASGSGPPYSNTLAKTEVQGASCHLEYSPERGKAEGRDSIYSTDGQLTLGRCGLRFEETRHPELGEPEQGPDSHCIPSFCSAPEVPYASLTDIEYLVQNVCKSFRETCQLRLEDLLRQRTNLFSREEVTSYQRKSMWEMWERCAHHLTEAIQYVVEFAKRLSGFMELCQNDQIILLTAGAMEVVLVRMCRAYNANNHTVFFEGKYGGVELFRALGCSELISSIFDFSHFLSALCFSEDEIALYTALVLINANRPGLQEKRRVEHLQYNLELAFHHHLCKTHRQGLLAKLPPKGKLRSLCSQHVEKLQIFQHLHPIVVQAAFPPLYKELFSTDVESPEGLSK
#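 Using a luciferase readout, inhibitors were identified by reduced reporter activity in Drosophila cells coexpressing a copper-inducible Gal4–ROR gamma fusion and UAS-driven Photinus luciferase, incubated 20 hr after 700 uM copper sulfate.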
# VP16 counter: inhibits Gal4-VP16 luciferase reporter, ROR gamma counter-screen | Potency, µM (series often up to 53.6 µM), inactives show at the highest dose activity, negative = inhibition, actives largely listed as inhibitors | Drosophila S2 Gal4-VP16 UAS-luciferase, luminescence, 20 h | 310,000 compounds, 3.5% hits;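 also: Gal4-VP16 expression switched on by copper sulfate through the metallothionein promoter; nearly all actives have a fitted effect of over 50% in size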
# Luc counter: counter-screen: inhibitors of Kinase-Glo firefly luciferase. Q27757. Kinase-Glo luciferase, ATP luminescence, 8 min. Potency, µM (titrated, usually from 38.3 µM), inactives show at the highest dose activity change, negative = inhibition, hits mostly inhibitors. 200,000 compounds, 0.28% hits. AID 1379; also: nearly all actives have a fitted effect of over 60% in size
#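 Luminescence was the read-out, taken after 8-minute incubation at ambient temperature. Luciferase turned over luciferin with 10 uM ATP in imidazole pH 7.2 buffer containing KCl, MgCl2, Tween 20 and BSA.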
# * marks the source's active call; other numbers are inactive results; ? = inconclusive; nt = no result shown; ! = not confirmed by another sample; [ ] = remark or other dose. Shown are actives, neighbours in structure and some others; about 6.2% of the full set was active somewhere. Calls follow the shape of the dose curve; as a rule, active = well fitted curve in the direction sought with a large enough effect; inconclusive = small, poorly fitted or top-dose-only effect, or another doubt; inactive = no such curve, though single readings can be large; an effect the other way counts as inactive or inconclusive. % is scaled to controls: 0 for no effect and ±100 for the full control effect; potency is read from the fitted curve at half-maximal effect.
SMILES,RORg inh,VP16 counter,Luc counter
CC(=O)/C=C/c1ccccc1,23%,-8%,nt
O=NN(c1ccccc1)c1ccccc1,3%,19%,nt
CC[C@@]1(O)C(=O)OCc2c1cc1n(c2=O)Cc2cc3c(NC(=O)CN)cccc3nc2-1,-41%,-20%,-4%[7.66 µM]
CNc1ccc2oc(C[C@@H]3OC4(CC[C@@H]3C)O[C@H](C(C)C(=O)c3ccc[nH]3)[C@H](C)C[C@H]4C)nc2c1C(=O)O (some centres not stated),1.8µM*,nt,-2%[39.9 µM]
Clc1nc(Cl)nc(Nc2ccccc2Cl)n1,-14%,-3%,nt
O=C1/C(=C\c2ccccc2)C[C@@]2(O)[C@H]3Cc4ccc(O)c5c4[C@@]2(CCN3CC2CC2)[C@@H]1O5,11µM*,13µM*,-1%
C[C@H]1O[C@H](O[C@H]2[C@H](O)[C@@H](O)[C@@H](O)[C@H](O)[C@@H]2O)[C@@H](N)C[C@@H]1NC(=N)C(=O)O,-16%,-24%,-16%
C#CCO,-9%,3%,nt
CCCC(Cn1cncn1)c1ccc(Cl)cc1Cl (configuration not stated),-20%,15%,nt
CSCC[C@@H](N)P(C)(=O)O,nt,nt,-7%[7.66 µM]
CCC1CN2CCc3cc(OC)c(OC)cc3C2CC1CC1NCCc2cc(OC)c(OC)cc21 (configuration not stated),6.3µM*,7.1µM*,0%
C=CC[C@]1(O)CC[C@H]2[C@@H]3CCC4=CC(=O)CCC4=C3C=C[C@@]21C,23%,1%,nt
C[C@]1(O)CC[C@H]2[C@@H]3[C@@H](O)CC4=CC(=O)CC[C@@]4(C)[C@H]3CC[C@]21C,nt,nt,-1%[7.66 µM]
O=C(NC1CCCCCC1)c1ccc[nH]c1=S,0.45µM*,0.79µM*,11%
CC(Cc1ccc(C(C)(C)C)cc1)CN1CC(C)OC(C)C1 (configuration not stated),-7%,-17%,nt
C=CC(C)=O,2%,1%,nt
CCCCCCC1CC(C)(C(=O)CNc2nncs2)OC1=O (configuration not stated),?,-12%,3%
O=C(O)C(Cl)(Cl)Br,4%,-7%,nt
CCBr,-7%,-1%,nt
NC(Cc1ccc(Oc2cc(I)c(O)c(I)c2)c(I)c1)C(=O)O (configuration not stated),9%,-16%,nt
CN(C)C(=O)Nc1ccc(Cl)cc1,-1%,19%,nt
CN[C@H](Cc1ccccc1)c1cccc(OC)c1O,nt,nt,-1%[7.66 µM]
CC(C)=CCCC1(C)C=Cc2c(O)c3c(c(CC=C(C)C)c2O1)OC12C(=CC4CC1C(C)(C)OC2(C/C=C(/C)C(=O)O)C4O)C3=O (configuration not stated),2.8µM*,2.2µM*,-5%
O=C(O)c1ccccc1-c1c2cc(Br)c(=O)cc-2oc2[c]([Hg])c(O)c(Br)cc12,?,18µM*!,-13%
NCC(O)c1cccc(O)c1 (configuration not stated),39%,8%,nt
SMILES,RORg inh,VP16 counter,Luc counter
Cc1c(OCC(F)(F)F)ccnc1CS(=O)c1nc2ccccc2[nH]1 (configuration not stated),11µM*!,?,-6%
CCc1ccc(N2C(=O)NC(=O)/C(=C/c3cccn3CCOc3ccc(C)cc3)C2=O)cc1,?,?,0%
CCOC(=O)c1cc(CC)sc1/N=C/c1c(O)[nH]c(=S)[nH]c1=O,18µM*,?,-3%
NCCc1ccc(S(=O)(=O)O)cc1[N+](=O)[O-],nt,nt,-1%[7.66 µM]
O.O.[NH-]C1(C(=O)O)CCCC1.[NH-]C1(C(=O)O)CCCC1.[Ni+2],nt,nt,-1%[7.66 µM]
CN=C=O,7%,-4%,nt
CCc1ccc(N2C(=O)NC(=O)/C(=C/c3cccn3CCOc3ccc(C(C)CC)cc3)C2=O)cc1 (configuration not stated),0.79µM*,?,-3%
C[C@@](Br)(C(=O)O)[C@H](Br)C(=O)O,nt,nt,-3%[7.66 µM]
Cc1ccccc1Cn1cnc2c(oc3ccccc32)c1=O,4µM*,26%,-1%
C=C(Cl)Cl,15%,1%,nt
C[C@@]12C=CC(=O)C=C1CCC1C2CC[C@]2(C)C(=O)CCC12 (some centres not stated),-1%,5%,-2%
